Source: PubChem BioAssay
Active and inactive are the calls of the source. Unless noted, how the calls were made is not given here.

How the values were obtained:
[1] = compound effects on lung adenocarcinoma cell viability – A549, calcein-AM fluorescence, 48 h, basal, profiling panel (AID 1162); settings: higher = more signal; further: test concentration not given here
[2] = compound effects on differentiated 3T3-L1 adipocyte viability – cell-based, 3T3-L1 adipocytes, calcein-AM fluorescence, 48 h, basal, profiling panel (AID 1163); settings: 3T3-L1 adipocytes viability, higher = more signal; further: test concentration not given here
[3] = compound effects on hepatocellular carcinoma cell viability – HepG2, calcein-AM fluorescence, 48 h, basal, profiling panel (AID 1164); settings: higher = more signal; further: test concentration not given here
[4] = compound effects on multiple myeloma cell viability – MM1S, calcein-AM fluorescence, 48 h, basal, profiling panel (AID 1165); settings: higher = more signal;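 further: viability of MM1S multiple myeloma cells under basal unstimulated conditions; test concentration not given here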
[5] = calcein-AM signal in unstimulated myeloma cells – cell-based, calcein-AM fluorescence, 48 h, PK04 Diversity Set, profiling panel (AID 1166); settings: RPMI8226 myeloma viability, higher = more signal;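 further: cells grown under basal conditions without added stimulus; test concentration not given here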
[6] = JC-1 mitochondrial signal, unstimulated HepG2 cells – cell-based, JC-1 fluorescence, 24 h, 100 nL compound, profiling panel (AID 1167); settings: HepG2 mitochondrial potential, higher = more signal; further: test concentration not given here
[7] = JC-1 mitochondrial signal, unstimulated adipocytes – cell-based, JC-1 fluorescence, 3T3-L1 adipocytes, 24 h, 100 nL compound, profiling panel (AID 1168); settings: JC-1 mitochondrial fluorescence, higher = more signal, called active from +8 up or from −8 down; further: test concentration not given here
[8] = JC-1 mitochondrial signal, unstimulated myeloma cells – cell-based, JC-1 fluorescence, RPMI8226, 24 h, 100 nL compound, profiling panel (AID 1169); settings: JC-1 mitochondrial potential fluorescence, higher = more signal; further: test concentration not given here
[9] = JC-1 mitochondrial signal, unstimulated MM1S myeloma – cell-based, JC-1 fluorescence, 24 h, 100 nL compound, profiling panel (AID 1170); settings: MM1S mitochondrial potential, higher = more signal; further: test concentration not given here
[10] = resazurin metabolic signal in A549 cells – cell-based, resazurin fluorescence, 24 h, PK04 Diversity Set, profiling panel (AID 1171); settings: A549 viability, higher = more signal, called active from +8 up or from −8 down; further: test concentration not given here
[11] = resazurin metabolic signal in HepG2 cells – cell-based, resazurin fluorescence, 24 h, PK04 Diversity Set, profiling panel (AID 1172); settings: HepG2 viability, higher = more signal; further: test concentration not given here
[12] = budding yeast growth changes without added modifier – OD600, strain BY4716, 24 h, basal condition, primary screen (AID 1173); settings: S. cerevisiae BY4716 growth, OD600, 24 h; higher = more signal, called active from +8 up or from −8 down
[13] = viability profiling in MM1S myeloma cells – cell-based, resazurin fluorescence, basal, 24 h, PK04 Diversity Set, profiling panel (AID 1174); settings: higher = more signal, called active from +8 up or from −8 down; further: test concentration not given here
[14] = biological target: Dihydroorotate dehydrogenase (quinone), mitochondrial (Plasmodium falciparum (isolate 3D7)) (UniProt Q08210); experiment: inhibition of P. falciparum DHODH – biochemical, C-terminal His tag, absorbance 600 nm, primary screen (AID 1175); settings: PfDHODH enzyme, DCIP absorbance 600 nm; higher = more signal, called active from +8 up or from −8 down;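 further: recombinant parasite enzyme with a five histidine tag at its C terminus; test concentration not given here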
[15] = inhibition of PAO1 biofilm formation – strain PAO1, LB-PBS medium, absorbance 600 nm, primary screen (AID 1176); further: test concentration not given here; settings: P. aeruginosa PAO1 growth/biofilm, A600, 12 h; higher = more signal
[16] = growth modulation of vineyard yeast isolate – strain RM11-1a, OD600, basal, 24 h, primary screen (AID 1177);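 further: cultures grown under basal conditions with no added stressor; test concentration not given here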; settings: S. cerevisiae RM11-1a growth, OD600, 24 h; higher = more signal, called active from +8 up or from −8 down
[17] = growth of efflux-deficient E. coli DRC39 – strain DRC39, OD650, 24 h, E. coli filamentation inducers, primary screen (AID 1178);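 further: growth measured as culture turbidity by optical density at 650 nm; test concentration not given here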; settings: E. coli DRC39 acrAB, higher = more signal, called active from +8 up or from −8 down
[18] = growth of efflux-deficient E. coli DRC39 – strain DRC39, OD650, 48 h, E. coli filamentation inducers, primary screen (AID 1179);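 further: screen aims at cell division blockers that make cells filament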; settings: E. coli DRC39 delta-acrAB growth, higher = more signal, called active from +8 up or from −8 down
[19] = viability profiling in RPMI8226 myeloma cells – cell-based, resazurin fluorescence, basal, 24 h, PK04 Diversity Set, profiling panel (AID 1180); settings: higher = more signal;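 further: RPMI8826 multiple myeloma cell line at 5000 cells per well; test concentration not given here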
[20] = biological target: E3 ubiquitin-protein ligase XIAP (Homo sapiens) (UniProt P98170); experiment: small molecules binding XIAP protein – biophysical, small-molecule microarray, fluorescence 635 nm, primary screen (AID 1181); settings: higher = more signal;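 further: score merges 667 nm emission and signal to noise over triplicate slides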
E3 ubiquitin-protein ligase XIAP (Homo sapiens), sequence (P98170 whole entry, looked up): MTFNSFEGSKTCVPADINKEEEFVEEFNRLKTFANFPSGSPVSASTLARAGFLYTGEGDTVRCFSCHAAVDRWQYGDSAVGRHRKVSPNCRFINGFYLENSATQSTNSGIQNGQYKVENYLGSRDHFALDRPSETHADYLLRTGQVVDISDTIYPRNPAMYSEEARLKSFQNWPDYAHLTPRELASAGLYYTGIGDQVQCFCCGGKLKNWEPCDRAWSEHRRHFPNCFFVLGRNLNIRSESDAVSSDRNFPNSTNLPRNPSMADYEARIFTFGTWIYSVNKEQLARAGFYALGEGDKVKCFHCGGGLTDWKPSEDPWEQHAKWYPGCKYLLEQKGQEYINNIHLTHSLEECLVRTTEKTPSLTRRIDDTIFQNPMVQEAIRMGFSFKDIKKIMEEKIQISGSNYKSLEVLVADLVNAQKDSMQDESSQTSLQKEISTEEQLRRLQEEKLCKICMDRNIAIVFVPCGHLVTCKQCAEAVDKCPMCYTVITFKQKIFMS

Dihydroorotate dehydrogenase (quinone), mitochondrial (Plasmodium falciparum (isolate 3D7)), sequence (Q08210 whole entry, looked up): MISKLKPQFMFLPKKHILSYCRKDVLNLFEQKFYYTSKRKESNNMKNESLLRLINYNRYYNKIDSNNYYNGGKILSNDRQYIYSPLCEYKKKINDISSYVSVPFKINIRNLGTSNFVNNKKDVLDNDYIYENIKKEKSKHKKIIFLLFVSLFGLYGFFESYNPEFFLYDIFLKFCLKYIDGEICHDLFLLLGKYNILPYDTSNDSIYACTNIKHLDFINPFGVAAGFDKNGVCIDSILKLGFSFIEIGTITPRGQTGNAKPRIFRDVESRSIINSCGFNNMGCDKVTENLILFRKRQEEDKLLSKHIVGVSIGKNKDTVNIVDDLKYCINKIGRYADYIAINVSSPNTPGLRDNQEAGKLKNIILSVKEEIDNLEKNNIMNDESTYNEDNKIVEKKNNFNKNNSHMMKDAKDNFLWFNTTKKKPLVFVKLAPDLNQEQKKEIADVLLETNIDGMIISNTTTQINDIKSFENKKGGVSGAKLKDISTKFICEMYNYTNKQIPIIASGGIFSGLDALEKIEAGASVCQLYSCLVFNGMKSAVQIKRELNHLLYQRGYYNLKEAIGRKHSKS

| SMILES | z-score [1] | z-score [2] | z-score [3] | z-score [4] | z-score [5] | z-score [6] | z-score [7] | z-score [8] | z-score [9] | z-score [10] | z-score [11] | z-score [12] | z-score [13] | composite z-score [14] | z-score [15] | z-score [16] | z-score [17] | z-score [18] | z-score [19] | composite z-score [20] |
| --- | --- | --- | --- | --- | --- | --- | --- | --- | --- | --- | --- | --- | --- | --- | --- | --- | --- | --- | --- | --- |
| CC(=O)OC[C@H]1O[C@H](CC=NOC(C)CN2CCCc3nc(C)c(C)cc32)C=C[C@@H]1OC(C)=O (stereo not given in full) | -0.234 | 0.114 | -0.806 | -2.94 | -0.639 | -0.706 | 0.264 (inactive) | -0.131 | -0.188 | -0.135 (inactive) | -0.368 | -0.494 (inactive) | 0.161 (inactive) | 0.159 (inactive) | -0.373 (inactive) | 0.634 (inactive) | 0.603 (inactive) | -0.147 (inactive) | 0.12 | 0.145 |
| O=C1[C@H]2CCn3c(=O)n(-c4ccccc4)c(=O)n3[C@H]2[C@H](O)[C@@H]2O[C@H]12 | 0.0313 | -0.226 | -0.352 | -1.32 | -0.19 | -0.237 | -0.169 (inactive) | -0.104 | -0.351 | -0.331 (inactive) | -0.507 | -0.251 (inactive) | -0.468 (inactive) | -0.106 (inactive) | -0.212 (inactive) | -0.303 (inactive) | -0.447 (inactive) | -0.489 (inactive) | -0.579 | -0.287 |
| CO[C@H]1COC(=O)CC=C[C@H](C)[C@H](OC)COC(=O)[C@@H](C)NC(=O)CC=C[C@@H]1C | -0.42 | 0.269 | -0.642 | 0.0674 | 0.222 | -0.66 | -0.557 (inactive) | -0.283 | -0.248 | 0.691 (inactive) | 0.664 | -1.17 (inactive) | 0.623 (inactive) | -0.498 (inactive) | -0.467 (inactive) | -1.22 (inactive) | 0.124 (inactive) | -0.0133 (inactive) | 0.379 | 0.0399 |
| CC(=O)OC[C@H]1O[C@@H](ON=C(C)CCC(=O)OC[C@H]2O[C@H](C#Cc3ccccc3)C=C[C@@H]2Oc2ccc(C)cc2)[C@H](OC(C)=O)[C@@H](OC(C)=O)[C@@H]1OC(C)=O | 0.16 | 0.57 | -0.325 | 0.0628 | -0.062 | 0.632 | -1.55 (inactive) | 0.393 | 0.69 | 0.221 (inactive) | 0.0214 | -0.053 (inactive) | 0.364 (inactive) | -0.47 (inactive) | -0.102 (inactive) | 0.0837 (inactive) | 0.297 (inactive) | -0.905 (inactive) | 0.135 | -0.269 |
| COC(=O)CC=C[C@@H](C)[C@@H](C=NOC[C@@H](O)[C@H]1O[C@@H]2OC(C)(C)O[C@@H]2[C@H]1O)OC | 0.218 | 0.0495 | 0.0068 | -0.952 | 0.216 | 0.103 | -0.637 (inactive) | -0.199 | 0.781 | -0.743 (inactive) | -0.904 | -0.385 (inactive) | -0.311 (inactive) | 0.757 (inactive) | -0.525 (inactive) | 0.442 (inactive) | 0.404 (inactive) | 0.493 (inactive) | -1.51 | -0.158 |
| C[C@@H]1CC[C@H]2C(=O)OC(Cc3ccccc3)CN2[C@H]1c1ccc(Br)cc1 (stereo not given in full) | 1.47 | -1.25 | 0.556 | 0.637 | -0.66 | 1.34 | -1.43 (inactive) | 0.558 | -0.332 | 0.472 (inactive) | 0.352 | -3.48 (inactive) | 0.417 (inactive) | 0.637 (inactive) | -0.658 (inactive) | 0.2 (inactive) | 1.06 (inactive) | 0.485 (inactive) | -0.726 | 0.0299 |
| COc1ccc(COC(=O)NN=C2C[C@@H](O)[C@@H](O)[C@@H]3[C@@H]4C(=O)N(Cc5ccc6c(c5)OCO6)C(=O)[C@@H]4CC[C@H]23)cc1 | -0.0897 | -0.243 | 0.53 | 0.311 | -0.0157 | 0.301 | -0.339 (inactive) | 0.0307 | -0.825 | -0.0129 (inactive) | -0.318 | 0.321 (inactive) | -0.0139 (inactive) | -0.394 (inactive) | -0.273 (inactive) | 0.139 (inactive) | 0.586 (inactive) | 1.17 (inactive) | 0.18 | 0.0498 |
| CCN1C(=O)[C@H]2[C@H]3[C@H](O)[C@H](O)CC(=NOC(C)CN4CCCc5nc(C)c(C)cc54)[C@@H]3CC[C@H]2C1=O (stereo not given in full) | 0.355 | -0.769 | -0.283 | -1.78 | -0.99 | 0.128 | -0.886 (inactive) | 0.534 | -0.902 | -0.696 (inactive) | -1.01 | -0.0189 (inactive) | -2 (inactive) | 0.988 (inactive) | -0.112 (inactive) | 0.49 (inactive) | 0.836 (inactive) | 0.583 (inactive) | -2.01 | 0.109 |
| C#CCCCON=C1C[C@@H](O)[C@@H](O)[C@@H]2[C@@H]3C(=O)N(C[C@@H]4CCCO4)C(=O)[C@@H]3CC[C@@H]12 | 0.137 | 1.22 | -0.396 | 0.476 | -0.0761 | -0.444 | 0.27 (inactive) | -0.193 | -0.485 | 0.0354 (inactive) | 0.475 | 0.43 (inactive) | 0.0893 (inactive) | -0.85 (inactive) | 0.14 (inactive) | -0.399 (inactive) | 0.534 (inactive) | 0.802 (inactive) | 0.199 | -0.0303 |
